An excerpt weighted towards active compounds, which were near 3.1% of everything screened.
PLK1 PBD block – qHTS for Inhibitors of PLK1-PDB (polo-like kinase 1 - polo-box domain): Primary Screen | 360,000 compounds, 2.8% hits | Plk1 PBD binding of FITC phosphopeptide, fluorescence polarization | Potency, µM, for inactives: max response, negative = inhibition, hits mostly inhibitors; note: series mostly up to about 57 µM; % is set by controls: 0 for no effect and ±100 for the full control effect; nearly all actives have a fitted effect of over 65% in size
ASM inhibitor – Inhibitors of Secretory Acid Sphingomyelinase (S-ASM): qHTS. placental ASM, HMU-PC fluorogenic substrate, 60 min. Sphingomyelin phosphodiesterase (Homo sapiens), P17405. AID 504937, 2011. Potency, µM (top dose mostly 57.5 µM), for inactives: at the top dose activity change, negative = inhibition, most hits filed as inhibitors. 340,000 compounds, 0.006% hits
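HMU-PC0 cleavage (9 uM final) by human placental ASM, 60 min at 37 °C following 10 min compound exposure at RT; stopped at pH 10, fluorescence Ex 386/Em 447 nm.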
Tb PFK inh – qHTS Assay to Find Inhibitors of T. brucei phosphofructokinase. 330,000 compounds, 0.17% hits. Potency, µM (titrated, usually from 57.5 µM), for inactives: at the highest dose activity, negative = inhibition, most hits filed as inhibitors. AID 485367, 2010. T. brucei PFK, ADP-Glo luminescence;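 note: 0% = uninhibited 1x PFK enzyme wells and -100% = no-enzyme wells; nearly all actives have a fitted effect of over 60% in size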
Target sequence (O15648 whole entry, looked up): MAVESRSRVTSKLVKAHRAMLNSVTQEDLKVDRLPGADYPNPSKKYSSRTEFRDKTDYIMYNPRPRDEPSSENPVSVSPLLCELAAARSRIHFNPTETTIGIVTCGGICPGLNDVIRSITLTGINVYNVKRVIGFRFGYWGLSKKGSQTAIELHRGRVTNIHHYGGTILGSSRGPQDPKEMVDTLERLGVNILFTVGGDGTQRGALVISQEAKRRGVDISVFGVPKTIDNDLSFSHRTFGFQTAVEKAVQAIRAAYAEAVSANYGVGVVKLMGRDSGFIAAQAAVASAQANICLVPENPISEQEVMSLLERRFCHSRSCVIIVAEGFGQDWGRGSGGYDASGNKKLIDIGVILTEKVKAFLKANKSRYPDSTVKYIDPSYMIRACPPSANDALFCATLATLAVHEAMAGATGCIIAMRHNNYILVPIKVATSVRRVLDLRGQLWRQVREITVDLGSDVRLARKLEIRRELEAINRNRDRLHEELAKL
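Luminescent ADP detection (ADP-Glo, two-step: ATP depletion then ADP-to-ATP conversion for luciferase) reported PFK activity after 45 min room-temperature reaction of 1.25 nM enzyme with 0.5 mM F6P and 0.1 mM ATP at pH 8.0.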
VDR inh – Inhibitors of the vitamin D receptor (VDR): qHTS; VDR-SRC2-3 peptide fluorescence polarization, 2 h; Vitamin D3 receptor (Homo sapiens), P11473; Potency, µM, without a hit: max response, negative = inhibition, hits mostly inhibitors; 400,000 compounds, 0.93% hits; note: % is set by controls: 0 for no effect and ±100 for the full control effect
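The screen uses fluorescence polarization to detect compounds that interfere with recruitment of the SRC2-3 coactivator peptide to VDR; plates are read after 2 h at room temperature.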
TDP1 block – qHTS Assay for Inhibitors of Tyrosyl-DNA Phosphodiesterase (TDP1). Potency, µM (titrated, usually from 130 µM), for the others: at the top dose activity change, negative = inhibition, hits mostly inhibitors. 350,000 compounds, 0.28% hits. Tyrosyl-DNA phosphodiesterase 1 (Homo sapiens), Q9NUW8. recombinant TDP1, AlphaScreen DNA substrate cleavage; note: % is set by controls: 0 for no effect and ±100 for the full control effect; nearly all actives have a fitted effect of over 40% in size
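AlphaScreen read-out: signal falls as enzyme removes the 3' tyrosine-FITC from a 5'-biotinylated DNA oligo (15 nM, 5 min, RT). Enzyme was E. coli-made recombinant Tdp1 at 1 nM, exposed to compound for 15 min beforehand; beads 10 ug/ml, 10 min.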
Pin1 inh – qHTS Assay to Find Inhibitors of Pin1. Pin1 FP peptide displacement, HiFluor488, 10 min. AID 504891, 2011. Potency, µM (doses to about 115 µM), without a hit: top-dose activity, negative = inhibition, usual class: inhibitors. 390,000 compounds, 0.009% hits; active = well fitted inhibition curve with a large enough effect in the polarisation, with a control signal flat, not every such curve was filed as active; inconclusive = small, poorly fitted or top-dose-only effect, or effect the other way, or a change in a side signal; inactive = no such curve, though single readings can be large or run the other way; the % refers to the polarisation; note: % is set by controls: 0 for no effect and ±100 for the full control effect
Target sequence (Q13526 whole entry, looked up): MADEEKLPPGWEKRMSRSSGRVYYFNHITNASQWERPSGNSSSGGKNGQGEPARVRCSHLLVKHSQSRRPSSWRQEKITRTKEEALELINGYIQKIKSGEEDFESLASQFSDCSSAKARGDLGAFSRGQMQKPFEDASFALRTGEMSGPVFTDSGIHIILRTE
The depositor's hits bear a star; i = inactive; ? = inconclusive; · = no result shown; ! = not confirmed by another sample; [ ] = dose if it differs, or a comment. Unless noted, calls come from the whole dose curve; as a rule, active = well fitted curve in the direction sought with a large enough effect; inconclusive = small, poorly fitted or top-dose-only effect, or another doubt; inactive = no such curve, though single readings can be large; an effect the other way counts as inactive or inconclusive. Potency is the fitted concentration of half-maximal effect.

SMILES | PLK1 PBD block | ASM inhibitor | Tb PFK inh | VDR inh | TDP1 block | Pin1 inh
Cc1ccc(CN(C)C(=O)COC(=O)CSc2ccc([N+](=O)[O-])cc2)cc1 | 13µM* | -3% | -7% | ? | 6% | -3%
CCOCCCNC(=O)CSCc1nc(-c2ccc(SC)cc2)oc1C | 30µM* | 2% | 0% | -5% | 4% | -1%
Cc1ccccc1N1CCN(C(=O)c2ccccc2NC(=O)c2ccccc2C(=O)O)CC1 | 30µM* | 2% | 5% | -22% | 3% | 2%
O=c1cc(CO)oc(C(Nc2ccccn2)c2cccc(F)c2)c1O (stereo unspecified) | 24µM* | 7% | -10% | 16µM* | 5% | 1%
C#C[C@]1(O)CC[C@H]2[C@H]3CCC4=Cc5oncc5C[C@]4(C)[C@@H]3CC[C@]21C | · | · | · | 2% | 12%[56.1 µM] | ·
O=C1C2C3C=CC(CC3)C2C(=O)N1c1nccs1 (stereo unspecified) | -6% | 4% | ? | -3% | 10µM* | 1%
O=C(O)CCc1nn2c3ccccc3n(Cc3ccccc3F)c2nc1=O | 27µM* | 4% | -2% | ? | 5% | -1%
Cc1ccc2c(c1)C(c1ccncc1)=NNC(c1ccc(F)cc1)=N2 | -5% | 0% | -5% | 0% | 5% | 2%
CC(=O)Oc1ccc2c(c1)Oc1cc(OC(C)=O)ccc1C21OC(=O)c2ccccc21 | 6.7µM* | -3% | 5% | -12% | 4% | ?
CC(C)OC(=O)c1cn(-c2ccccc2)nc1-c1ccco1 | ? | 1% | ? | 79µM* | -3% | 27%
COC(=O)c1scc(S(C)(=O)=O)c1-n1cccc1 | 30µM* | 0% | 0% | -13% | · | -3%
CC(=O)NCCNc1ncncc1-c1ccccc1C(F)(F)F | · | · | · | ? | 32µM* | ·
CCOC(=O)CN(Cc1cc(OC)cc(N(C)C)c1OC)C(=O)C1CC(CO[Si](C)(C)C(C)(C)C)=CN1C(=O)OC(C)(C)C (stereo unspecified) | · | · | · | -11% | 10% | 5%
COc1cc(C(=O)NCc2ccc3c(c2)CCN3C(=O)c2ccc(Cl)cc2)cc(OC)c1OC | · | · | · | 7% | 3% | 7%
CN1C(=O)c2ccccc2N(C)C1c1ccc2c(c1)OCO2 (stereo unspecified) | -5% | i | -2% | 10% | 4% | 5%
Nc1nc(SCC(=O)Nc2ccc(Cl)cn2)n[nH]1 | 30µM* | -2% | 1% | -6% | 5% | -10%
CC1=C[C@@H](O)CC(C)(C)[C@@H]1/C=C/C(C)=C/C=C/C(C)=C/C=C/C=C(C)/C=C/C=C(C)/C=C/C1=C(C)C[C@H](O)CC1(C)C | · | · | · | 28µM* | · | ·
COc1ccc(C(=O)Nc2ccnn2C2CCN(Cc3ccc4nonc4c3)CC2)cc1 | 0% | 1% | ? | 19% | 22µM* | -6%
CCc1ccc(NC(=O)CCNC(=O)Cn2cnc3ccccc3c2=O)cc1 | 30µM* | -1% | -1% | ? | -9% | 0%
CN1C(=O)C(=O)/C(=C(/O)c2ccccc2)C1c1ccc(Br)cc1 (stereo unspecified) | -5% | 3% | -1% | -7% | · | -2%
COc1ccc2nc(SCC(=O)N3CCCCC3)c(C#N)cc2c1 | -9% | 73% | -3% | 1% | 11% | 4%
COc1ccc2c(c1)c1c(c(=O)n(-c3ccccc3C)c(=O)n1CC(=O)N1CCCC1)n2C | · | · | · | 21% | 0% | 9%
COc1cc(OC)c2c(c1)C(=O)c1cc(OC)cc(OC)c1C2=O | -2% | 1% | -2% | -3% | 3% | 2%
CCOc1ccc(OCC)c(NS(=O)(=O)c2c(C(=O)N3CCC(C)CC3)c(C)n(C)c2C)c1 | · | · | · | 9% | 6% | 5%
O=C(CSc1nc(=O)[nH]c2c1CCCC2)Nc1ccc(Cl)c(Cl)c1 | · | · | · | 12% | 0% | -4%
SMILES | PLK1 PBD block | ASM inhibitor | Tb PFK inh | VDR inh | TDP1 block | Pin1 inh
O=C(O)C1Nc2c(Cl)cc(Cl)c(Cl)c2C2C=CCC12 (stereo unspecified) | 24µM* | -2% | · | ? | · | ·
Cc1cc2c(s1)c1cnn(Cc3ccc(F)cc3)c(=O)c1n2C | · | · | · | · | 50µM* | ?
NNC(=O)c1[nH]c2ccc([N+](=O)[O-])cc2c1-c1ccccc1 | -8% | -3% | 0% | 79µM* | · | 5%
COc1ccc(/C=N/N(Cc2ccccc2)c2ccccc2)cc1O | 17µM* | -14% | -4% | ? | 2% | -3%
CCC(C)C1NC(=O)C(Cc2ccc(O)cc2)NC(=O)C(N)CSSCC(C(=O)N2CCCC2C(=O)NC(CC(C)C)C(=O)NCC(N)=O)NC(=O)C(CC(N)=O)NC(=O)C(CCC(N)=O)NC1=O (stereo unspecified) | · | · | · | 13µM*! | 7% | ·
Cc1nc(Nc2ccc(Cl)cc2)c2oc3ccccc3c2n1 | 27µM* | -15% | -19% | ? | · | 2%
O=C(/C=C/c1cccc([N+](=O)[O-])c1)OCC(=O)c1ccccc1 | 2% | -3% | -1% | -9% | 2% | 0%
C=C1C(=O)O[C@@H]2[C@H]3O[C@]3(C)CCC=C(C)CC[C@@H]12 | · | · | · | 35µM*! | 10%[56.1 µM] | ·
CC(=O)c1cccc(NC(=O)Cc2ccc(NC(=O)N3CCCCc4ccccc43)cc2)c1 | · | · | · | 19% | 7% | 18%
O=C(NCc1ccc(F)cc1)n1c(-c2ccccc2)c(P(=S)(c2ccccc2)c2ccccc2)c2ccccc21 | · | · | · | · | -2% | 30%
CCOc1ccc(/C=C2\CCc3ccccc3C2=O)cc1 | -8% | 4% | -1% | 1% | 1% | -5%
CCCC(=O)N1CCN(c2nc3ccc(F)cc3s2)CC1 | · | · | · | 8% | 3% | -5%
COc1ccc(C2c3c(N)nc(Cc4ccccc4)nc3Oc3ccc4ccccc4c32)cc1OC (stereo unspecified) | · | · | · | · | 2% | ?
Cc1cc(NC(=O)CCCS(=O)(=O)c2nc(-c3cccs3)cc(C(F)(F)F)n2)no1 | ? | 6% | -12% | 18µM* | -2% | 0%
Cc1ccc(S(=O)(=O)NCC(=O)OCN2C(=O)c3ccccc3C2=O)cc1 | 5.3µM* | -2% | -4% | -24% | 2% | -16%
COc1ccc(S(=O)(=O)N2CCC(C(=O)N3CCCCCC3)CC2)cc1 | 11µM* | -2% | 3% | -10% | -7% | -1%

Assay outcomes deposited in PubChem BioAssay by National Center for Advancing Translational Sciences (NCATS).
